# Measurements taken from PubChem BioAssay (Tox21).
# Unmarked numbers belong to inactive results. Inconclusive results are not listed. Where a call stands in place of a potency, no number is given. Calls of active or inactive are those of the source. Unless noted, calls follow the shape of the dose curve; as a rule, active = well fitted curve in the direction sought with a large enough effect in the repeat runs; inconclusive = weak or mixed curves; inactive = no such curve, though single readings can be large; an effect the other way counts as inactive or inconclusive.
# What was measured:
# [1] = qHTS assay to identify small molecule agonists of the estrogen receptor alpha (ER-alpha) signaling pathway in the presence of an antagonist - cell viability counter screen (AID 1259386);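 also: cells exposed to compounds for 22 h at 37 °C before the viability read; nearly all actives have a fitted effect of over 30% in size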; also: potency is read from the fitted curve at half-maximal effect
# Outline: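 VM7Luc4E2 cells (endogenous full-length ER-alpha, 4×ERE-luciferase) were held 5 days in phenol red-free medium with 10% charcoal-stripped FBS, plated, then given 10.0nM ICI-182,780 and compounds at 15 concentrations for 22hr at 37C; viability read by CellTiter-Fluor fluorescence.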
# [2] = target: Progesterone receptor (Homo sapiens) (UniProt P06401); experiment: qHTS assay to identify small molecule agonists of the progesterone receptor (PR) signaling pathway (AID 1346784; calls by dose curve; also: nearly all actives have a fitted effect of over 30% in size)
# Outline: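 PR-UAS-bla HEK 293T cells carrying a UAS-driven beta-lactamase reporter were seeded in medium with 2% charcoal-stripped FBS, preincubated 6 hr at 37C, then exposed to compounds in DMSO for 16 hr; agonism was read by LiveBLAzer B/G FRET fluorescence.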
# [3] = target: Progesterone receptor (Homo sapiens) (UniProt P06401); experiment: qHTS assay to identify small molecule antagonists of the progesterone receptor (PR) signaling pathway (AID 1346795; active = well fitted inhibition curve with a large enough effect in the signal ratio in the repeat runs, not every such curve was filed as active; the % refers to the signal ratio; also: potency is read from the fitted curve at half-maximal effect)
# Outline: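 PR-UAS-bla HEK293T cells carrying a UAS-driven beta-lactamase reporter were plated in medium with 2% charcoal-stripped FBS and rested 6 hr at 37C. Compounds were added with 1 nM R5020 (final) for 16 hr, then FRET substrate loaded 2 hr at room temperature.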
# [4] = qHTS assay to identify small molecule antagonists of the progesterone receptor (PR) signaling pathway - cell viability counter screen (AID 1346798); also: series mostly up to about 92 µM; nearly all actives have a fitted effect of over 50% in size
# Outline: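 PR-UAS-bla HEK293T cells in medium with 2% charcoal-stripped FBS were treated with compounds plus R5020 for 16 hr at 37C. Cell viability was then read by CellTiter-Glo luminescence after 30 min at room temperature in the same wells.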
# [5] = qHTS assay to identify small molecule agonists of the progesterone receptor (PR) signaling pathway - cell viability counter screen (AID 1346799; calls by dose curve; also: nearly all actives have a fitted effect of over 45% in size)
# Outline: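 PR-UAS-bla HEK293T cells, 3,000 per well in medium with 2% charcoal-stripped FBS, were preincubated 6 hr at 37C, then exposed to compounds for 16 hr; viability was read as CellTiter-Glo luminescence after 30 min at room temperature.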
# [6] = qHTS assay to identify small molecule antagonists of the TGF-beta/Smad signaling pathway - cell viability counter screen (AID 1346824); also: nearly all actives have a fitted effect of over 50% in size
# Outline: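 SBE-bla HEK 293T cells were plated overnight at 37 C, then given compounds in DMSO plus TGF-beta1 (added as 0.25 ng/mL solution) for 5 hr. After the bla read, CellTiter-Glo was added to the same wells and luminescence read after 30 min at room temperature.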
# [7] = qHTS assay to identify small molecule agonists of the TGF-beta/Smad signaling pathway - cell viability counter screen (AID 1346829); also: top concentration of the series differs between compounds; nearly all actives have a fitted effect of over 45% in size
# Outline: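 SBE-bla HEK 293T cells plated overnight, compound exposure 5 hr at 37 C. Viability read in the same wells by CellTiter-Glo luminescence after 30 min at room temperature, following the beta-lactamase read.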
# [8] = qHTS assay to identify small molecule agonists of the TGF-beta/Smad signaling pathway (AID 1346859; active = well fitted activation curve with a large enough effect in the signal ratio in the repeat runs, not every such curve was filed as active; the % refers to the signal ratio; also: series mostly up to about 77 µM)
# Outline: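 HEK 293T cells stably carrying a beta-lactamase reporter driven by the Smad binding element were seeded overnight, exposed to DMSO-dissolved compounds for 5 hr at 37 C, 5% CO2, then loaded with FRET substrate for 2 hr at room temperature.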
# [9] = target: Thyrotropin-releasing hormone receptor (Homo sapiens) (UniProt P34981); experiment: qHTS assay to identify small molecule antagonists of the thyrotropin-releasing hormone receptor (TRHR) signaling pathway (AID 1346877; active = well fitted inhibition curve with a large enough effect in the repeat runs, not every such curve was filed as active; also: series mostly up to about 51 µM)
# Outline: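 TRHR-expressing HEK293 cells were seeded, cultured 18 h at 37 °C, then loaded with calcium dye for 2 h. Compounds were pre-incubated 5 min at room temperature before 1 nM TRH (final) was added, and kinetic fluorescence was recorded for 3 min.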
# [10] = target: Thyrotropin-releasing hormone receptor (Homo sapiens) (UniProt P34981); experiment: qHTS assay to identify small molecule agonists of the thyrotropin-releasing hormone receptor (TRHR) signaling pathway (AID 1346891; calls by dose curve; also: series mostly up to about 58 µM)
# Outline: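 TRHR-expressing HEK293 cells were plated 18 h at 37 °C/5% CO2, loaded with calcium dye 2 h at 37 °C, then given compound in DMSO; fluorescence was read kinetically for 3 min at 1 s intervals.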
# Progesterone receptor (Homo sapiens), sequence (P06401 whole entry, looked up): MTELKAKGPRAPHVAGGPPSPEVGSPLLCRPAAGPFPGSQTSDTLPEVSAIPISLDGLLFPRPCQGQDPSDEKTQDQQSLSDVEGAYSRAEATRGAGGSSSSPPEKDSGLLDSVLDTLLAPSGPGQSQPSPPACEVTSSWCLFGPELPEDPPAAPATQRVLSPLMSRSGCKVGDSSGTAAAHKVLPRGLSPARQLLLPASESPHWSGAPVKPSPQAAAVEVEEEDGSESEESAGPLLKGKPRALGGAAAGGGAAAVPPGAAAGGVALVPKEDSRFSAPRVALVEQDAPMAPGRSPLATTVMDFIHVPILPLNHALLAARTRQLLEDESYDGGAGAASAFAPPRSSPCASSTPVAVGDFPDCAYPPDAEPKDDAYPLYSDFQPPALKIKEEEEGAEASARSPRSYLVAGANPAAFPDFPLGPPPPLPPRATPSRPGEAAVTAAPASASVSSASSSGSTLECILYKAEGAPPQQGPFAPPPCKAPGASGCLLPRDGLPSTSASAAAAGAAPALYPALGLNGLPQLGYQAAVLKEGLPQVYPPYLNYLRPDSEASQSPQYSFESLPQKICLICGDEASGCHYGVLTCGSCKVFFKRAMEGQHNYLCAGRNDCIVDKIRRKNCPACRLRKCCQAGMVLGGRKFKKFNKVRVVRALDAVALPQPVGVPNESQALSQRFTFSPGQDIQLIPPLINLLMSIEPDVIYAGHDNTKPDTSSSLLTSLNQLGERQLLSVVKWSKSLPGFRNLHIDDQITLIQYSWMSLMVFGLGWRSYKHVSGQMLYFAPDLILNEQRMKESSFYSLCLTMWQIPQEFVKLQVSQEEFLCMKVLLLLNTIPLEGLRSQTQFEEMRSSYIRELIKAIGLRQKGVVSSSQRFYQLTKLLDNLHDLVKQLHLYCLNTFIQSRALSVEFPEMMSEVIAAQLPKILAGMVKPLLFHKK
# Thyrotropin-releasing hormone receptor (Homo sapiens), sequence (P34981 whole entry, looked up): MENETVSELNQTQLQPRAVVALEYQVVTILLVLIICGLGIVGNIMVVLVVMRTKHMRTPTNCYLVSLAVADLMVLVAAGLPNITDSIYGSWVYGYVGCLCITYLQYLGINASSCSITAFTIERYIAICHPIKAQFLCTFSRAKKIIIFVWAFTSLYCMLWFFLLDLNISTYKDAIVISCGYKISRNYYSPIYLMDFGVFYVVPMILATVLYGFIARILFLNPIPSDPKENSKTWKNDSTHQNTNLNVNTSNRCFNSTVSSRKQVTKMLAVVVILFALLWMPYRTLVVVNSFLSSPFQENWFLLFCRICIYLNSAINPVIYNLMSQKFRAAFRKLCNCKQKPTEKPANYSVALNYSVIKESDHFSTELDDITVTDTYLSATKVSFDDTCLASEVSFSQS
Structure (SMILES),Potency [1],Potency [2],Potency [3],Potency [4],Potency [5],Potency [6],outcome [7],outcome [8],outcome [9],outcome [10]
CC1=NNC(=O)N(/N=C/c2cccnc2)C1,inactive,inactive,inactive,inactive,inactive,inactive,inactive,inactive,inactive,inactive
C(CCOCC1CO1)COCC1CO1 (stereo not given),inactive,inactive,inactive,inactive,inactive,inactive,inactive,inactive,inactive,inactive
CCCCOP(=O)(O)OCCCC,inactive,inactive,inactive,inactive,inactive,inactive,inactive,inactive,inactive,inactive
COC(=O)c1ccccc1S(=O)(=O)NC(=O)N(C)c1nc(C)nc(OC)n1,inactive,inactive,inactive,inactive,inactive,inactive,inactive,inactive,inactive,inactive
Clc1ccccc1N1CCNCC1,inactive,inactive,inactive,inactive,–,inactive,inactive,inactive,inactive,inactive
Cc1cccc(C#N)c1,inactive,inactive,inactive,inactive,–,inactive,inactive,inactive,inactive,inactive
Oc1c(Cl)cccc1Cl,inactive,inactive,inactive,inactive,inactive,inactive,inactive,inactive,inactive,inactive
COc1ccc(C(=O)N2CCCC2=O)cc1,inactive,inactive,inactive,inactive,inactive,inactive,inactive,–,inactive,inactive
CCOP(=O)(N=C1SCCS1)OCC,inactive,inactive,inactive,inactive,inactive,inactive,inactive,inactive,inactive,inactive
NC(=O)O,inactive,inactive,inactive,inactive,inactive,inactive,inactive,inactive,inactive,inactive
ClC(Cl)C(Cl)Cl,inactive,inactive,inactive,inactive,–,inactive,inactive,inactive,–,–
N#CC(O)c1ccccc1 (stereo not given),inactive,inactive,inactive,inactive,–,inactive,inactive,inactive,inactive,inactive
CCOP(=S)(OCC)SCSc1ccc(Cl)cc1,inactive,inactive,4.86 µM (active),inactive,inactive,inactive,inactive,inactive,inactive,inactive
CN1CCN(C(=O)O[C@H]2c3nccnc3C(=O)N2c2ccc(Cl)cn2)CC1,inactive,inactive,inactive,inactive,inactive,inactive,inactive,inactive,inactive,inactive
CCS(=O)(=O)C(C)(C)S(=O)(=O)CC,inactive,inactive,inactive,inactive,inactive,inactive,inactive,–,inactive,inactive
CCC(=O)C(CCN(C)C)(c1ccccc1)c1ccccc1,inactive,inactive,inactive,inactive,inactive,inactive,inactive,–,inactive,inactive
ClC(Cl)Br,inactive,inactive,inactive,inactive,inactive,–,inactive,inactive,inactive,inactive
CNC(=O)Oc1c(C(C)(C)C)cc(C)cc1C(C)(C)C,inactive,inactive,inactive,inactive,–,inactive,inactive,inactive,inactive,inactive
CCc1cc2c(s1)-n1c(C)nnc1CN=C2c1ccccc1Cl,inactive,inactive,inactive,inactive,inactive,inactive,inactive,inactive,inactive,inactive

Structure (SMILES),Potency [1],Potency [2],Potency [3],Potency [4],Potency [5],Potency [6],outcome [7],outcome [8],outcome [9],outcome [10]
O=C(Cc1ccccc1)OCc1ccccc1,inactive,inactive,inactive,inactive,–,inactive,inactive,inactive,–,–
CC(C)(C)NCC(O)c1cc(Cl)c(N)c(Cl)c1 (stereo not given),21.1 µM (active),inactive,inactive,inactive,–,inactive,inactive,–,–,–
COc1ncc(F)c2nc(S(=O)(=O)Nc3c(F)cccc3F)nn12,inactive,inactive,inactive,inactive,–,inactive,inactive,inactive,inactive,inactive
C#CCN1C(=O)COc2cc(F)c(N3C(=O)C4=C(CCCC4)C3=O)cc21,inactive,inactive,inactive,–,–,inactive,inactive,inactive,inactive,inactive
CCN(CC)C(=O)[C@@H]1C=C2c3cccc4[nH]cc(c34)C[C@H]2N(C)C1,56.7 µM (active),inactive,inactive,–,–,inactive,inactive,inactive,inactive,inactive
Nc1cc2c3c(c1)C(c1ccccc1)=N[C@@H](NC(=O)c1cccnc1)C(=O)N3CC2,inactive,inactive,inactive,–,inactive,inactive,inactive,inactive,–,–
CC(CCc1ccccc1)NC(C)C(O)c1ccc(O)cc1 (stereo not given),inactive,inactive,–,inactive,inactive,inactive,inactive,inactive,–,–
CCCSC(=O)N(CCC)CCC,inactive,inactive,inactive,inactive,–,inactive,inactive,–,inactive,inactive
OC(Cn1cncn1)(c1ccc(F)cc1)c1ccccc1F (stereo not given),inactive,inactive,inactive,inactive,–,inactive,inactive,inactive,inactive,inactive
O=C(NCO)NCO,inactive,inactive,–,inactive,inactive,inactive,inactive,inactive,–,–
CC1CN1P(=O)(N1CC1C)N1CC1C (stereo not given),inactive,inactive,inactive,inactive,–,inactive,inactive,inactive,inactive,inactive
CC1(C(=O)Nc2ccc(O)c(Cl)c2Cl)CCCCC1,inactive,inactive,27.3 µM (active),–,–,inactive,inactive,inactive,inactive,inactive
CC(=O)CCc1ccc2c(c1)OCO2,inactive,inactive,inactive,inactive,–,inactive,inactive,inactive,inactive,inactive
CNC(=O)N(C)c1nc2ccccc2s1,inactive,inactive,–,inactive,inactive,inactive,inactive,inactive,inactive,inactive
C=CC1CC=CCC1 (stereo not given),inactive,inactive,inactive,–,–,inactive,inactive,inactive,inactive,inactive
C[C@]12CC[C@H]3[C@@H](CCC4=CC(=O)CC[C@@]43C)[C@@H]1CC[C@@H]2C(=O)O,inactive,inactive,–,inactive,inactive,inactive,inactive,–,–,–
CC(C)NCC(O)c1ccc(N)c(C#N)c1 (stereo not given),inactive,inactive,inactive,–,inactive,inactive,inactive,inactive,–,–
CC1CCCCC1NC(=O)Nc1ccccc1 (stereo not given),inactive,inactive,–,inactive,inactive,inactive,inactive,inactive,inactive,inactive
CN(N=O)C(N)=O,inactive,inactive,inactive,–,inactive,inactive,inactive,–,inactive,inactive

Structure (SMILES),Potency [1],Potency [2],Potency [3],Potency [4],Potency [5],Potency [6],outcome [7],outcome [8],outcome [9],outcome [10]
[Cl][Sn]([Cl])([Cl])[Cl],inactive,inactive,inactive,inactive,–,inactive,inactive,inactive,inactive,inactive
Cc1ncc(CNC(=O)N(CCCl)N=O)c(N)n1,inactive,inactive,inactive,–,–,inactive,inactive,inactive,inactive,inactive
CC(C1CC1)C(O)(Cn1cncn1)c1ccc(Cl)cc1 (stereo not given),inactive,inactive,48.3 µM (active),inactive,–,inactive,inactive,inactive,inactive,inactive
CC1(C)CON(Cc2ccccc2Cl)C1=O,inactive,inactive,–,inactive,inactive,inactive,inactive,inactive,inactive,inactive
O=C(Oc1ccc(Br)cc1)N1CCN2CCC1CC2,inactive,inactive,inactive,–,inactive,inactive,inactive,inactive,inactive,inactive
NC(=S)C(N)=S,inactive,inactive,inactive,–,–,inactive,inactive,inactive,–,–
c1ccc(N2CCNCC2)cc1,inactive,inactive,inactive,inactive,–,inactive,inactive,–,–,inactive
CCC(C)n1c(=O)[nH]c(C)c(Br)c1=O (stereo not given),inactive,inactive,inactive,inactive,–,inactive,inactive,inactive,inactive,inactive
ClC(Cl)(Cl)C(Cl)(Cl)Cl,inactive,inactive,inactive,–,inactive,inactive,inactive,inactive,–,–
C[N+](C)=CCl,inactive,inactive,inactive,–,–,inactive,inactive,inactive,inactive,inactive
BrCCCCCCBr,inactive,inactive,inactive,–,inactive,inactive,inactive,inactive,inactive,inactive
O=c1oc2ccccc2c(O)c1C1CCCc2ccccc21 (stereo not given),inactive,inactive,inactive,inactive,–,inactive,inactive,–,inactive,inactive
CCC1(c2ccccc2)C(=O)N=C(O)NC1=O (stereo not given),inactive,inactive,inactive,–,–,inactive,inactive,–,inactive,inactive
CCOP(=O)(OCC)OP(=O)(OCC)OCC,inactive,inactive,inactive,inactive,–,inactive,inactive,inactive,inactive,inactive
Cc1cc(C)nc(Nc2ccccc2)n1,inactive,inactive,–,inactive,inactive,inactive,inactive,inactive,inactive,inactive
COCC(=O)N(c1c(C)cccc1C)N1CCOC1=O,inactive,inactive,inactive,inactive,–,inactive,inactive,inactive,inactive,inactive
CC(C)CP(=S)(S)CC(C)C,inactive,inactive,0.486 µM (active),–,–,inactive,inactive,inactive,inactive,inactive
CSc1ccc(C(=O)C(C)(C)N2CCOCC2)cc1,inactive,inactive,27.3 µM (active),inactive,–,inactive,inactive,–,inactive,inactive
O=NN1CCCCC1,inactive,inactive,inactive,inactive,–,inactive,inactive,inactive,inactive,inactive
